# HT1080NT lethal – kills 2HG-producing HT-1080-NT fibrosarcoma cells. HT-1080-NT fibrosarcoma viability, CellTiter-Glo ATP luminescence, 48 h. Potency, µM (titrated, usually from 46.1 µM), for inactives: at the top dose activity, negative = less viability, most hits filed as cytotoxic. hit rate 1.6% among 360,000. AID 686970;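 note: NT is the 2HG producing partner of a matched IDH1 knockdown line; 0% = DMSO-treated cells and -100% = media-only wells without cells; nearly all actives have a fitted effect of over 55% in size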
#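 Luminescent CellTiter-Glo readout after 48 hours of compound exposure at 37 degrees C defined viability of HT-1080-NT cells. Activity was normalized to DMSO wells and cell-free media wells; concentration-response curves were fitted and assigned curve classes.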
# KB-V1 MDR tox – kills drug-selected multidrug resistant KB-V1 cells. KB-V1 MDR cells viability, CellTiter-Glo, 72 h. AID 1347076. Potency, µM (series often up to 46.1 µM), hits mostly cytotoxic. hit rate 3.4% among 400,000; note: % is set by controls: 0 for no effect and ±100 for the full control effect; nearly all actives have a fitted effect of over 60% in size
#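 Cytotoxicity via CellTiter-Glo luminescence after 72 h compound exposure at 37 degrees C. Cells: drug-selected KB-V1 line, DMEM phenol-red free plus 10% FBS. Compounds tested at multiple concentrations; normalized data fitted to concentration-effect curves.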
# HT1080 IDH1KD tx – HT-1080 IDH1 knockdown cell toxicity (counter line); AID 686971; HT-1080 IDH1 knockdown viability, ATP luminescence, 48 h; hit rate 2% among 360,000; Potency, µM (series often up to 46.1 µM), inactives show at the highest dose activity, negative = toxicity, usual class: cytotoxic;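 note: 0% = DMSO wells and -100% = cell-free medium wells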
#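 Assay cells: HT-1080 with IDH1 knockdown, 750 per well, RPMI/5% FBS. Exposure: 48 h at 37 °C following 2 h pre-incubation. Read: CellTiter-Glo luminescence; fitted concentration-response, curve class assigned.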
# KB-3-1 cytotox – KB-3-1 parental cell cytotoxicity; KB-3-1 viability, CellTiter-Glo ATP luminescence, 72 h; Potency, µM (titrated, usually from 46.1 µM), hits mostly cytotoxic; hit rate 1.4% among 400,000; AID 1347075; note: % is set by controls: 0 for no effect and ±100 for the full control effect; nearly all actives have a fitted effect of over 60% in size
#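 KB-3-1 parental drug-naive adenocarcinoma cells in DMEM/10% FBS, incubated 72 h at 37 C with pin-transferred compounds across a concentration series. Viability by CellTiter-Glo luminescence; concentration-response curves fitted after normalization.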
# HepG2 tox – HepG2 cytotoxicity, counter-screen for TGF-b inhibitors; HepG2 CAGA-GFP viability, ATP luminescence, 18 h; Potency, µM (top dose mostly 46.1 µM), inactives show at the top dose activity change, negative = cytotoxicity, hits mostly cytotoxic; hit rate 0.76% among 410,000
#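 HepG2 CAGA-GFP cells (1000/well, DMEM with 1% FBS) received compound, then TGF-beta at 500 pg/mL final, and were incubated 18 hours at 37 degrees C. Viability was read by CellTiter-Glo luminescence. Media-only wells were set as complete cell-killing and DMSO as no toxicity.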
# TGFb inhibitor – blocks TGF-b signaling; HepG2 CAGA-GFP TGF-b/SMAD3 reporter, GFP fluorescence, 18 h; TGF-beta stimulated, 500 pg/mL final; AID 588855; hit rate 1.2% among 410,000; Potency, µM (series often up to 46.1 µM), for inactives: at the top dose activity, negative = inhibition, most hits filed as inhibitors; note: % is set by controls: 0 for no effect and ±100 for the full control effect; nearly all actives have a fitted effect of over 65% in size
#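 Cell-based qHTS in HEPG2 carrying a CAGA-GFP Smad reporter; compounds added before 500 pg/mL final TGF-beta, 18 h incubation at 37 degrees C, GFP fluorescence quantified per cell by imaging cytometry.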
# The depositor's hits bear a star; i = inactive; ? = inconclusive; . = no result given. An excerpt weighted towards active compounds, which were near 6.6% of everything screened. Calls come from the whole dose curve; as a rule, active = well fitted curve in the direction sought with a large enough effect; inconclusive = small, poorly fitted or top-dose-only effect, or another doubt; inactive = no such curve, though single readings can be large; an effect the other way counts as inactive or inconclusive. Potency is the fitted concentration of half-maximal effect.
SMILES,HT1080NT lethal,KB-V1 MDR tox,HT1080 IDH1KD tx,KB-3-1 cytotox,HepG2 tox,TGFb inhibitor
O=C(Nc1ccc(N2CCN(C(=O)c3ccco3)CC2)c(Cl)c1)c1cccs1,?,23.1µM*,-28.0%,?,-35.4%,4.0%
NN=C1c2cc(S(=O)(=O)NCCO)ccc2-c2ccc(S(=O)(=O)NCCO)cc21,.,i,.,?,14.7%,16.4%
CCc1ccc(-n2c(SCc3nc(-c4cc(OC)ccc4OC)no3)nnc2-c2ccccc2)cc1,.,i,.,i,-29.7%,?
COCC(=O)Nc1c(C(=O)Nc2ccc3c(c2)OCO3)oc2ccccc12,4.2%,i,-1.3%,i,-22.8%,3.4%
CCn1c(/N=C/c2ccccc2O)nc2ccccc21,-1.5%,i,-3.9%,i,-0.6%,-3.9%
Cc1c(CN2CCC(Oc3ccc(C(=O)N4CCCCC4)cc3)CC2)cnn1C,0.4%,?,11.4%,i,0.0%,15.7%
CC[C@H](C)C(=O)O[C@H]1CCC=C2C=C[C@H](C)[C@H](CC[C@@H]3C[C@@H](O)CC(=O)O3)[C@H]21,4.11µM*,?,7.31µM*,?,-41.4%,108.1%
COc1ccc2[nH]c3c(N4CC(C)OC(C)C4)ncnc3c2c1 (configuration not stated),-15.0%,i,-2.1%,i,-0.9%,0.3%
COc1ccc(C(NC(C)=O)c2ccc3cccnc3c2O)cc1OC (configuration not stated),.,i,.,?,14.8%,0.4%
CC(=O)c1ccc(-c2ccc([C@H]3[C@H]4C=CC[C@@H](C)[C@@H]4C(=O)N3Cc3ccccc3)c(F)c2)cc1,?,20.6µM*,?,?,-13.5%,?
CCC(CC)c1nnc(NC(=O)c2ccc([N+](=O)[O-])cc2)s1,12.2%,20.6µM*,23.8%,i,3.0%,3.7%
CC(CC(=O)Nc1ccc2c(c1)c(=O)n(C)n2-c1cccs1)c1ccccc1 (configuration not stated),?,?,4.11µM*,?,-4.5%,8.2%
Cc1ccc(NC(=O)COC(=O)c2cccc3c2C(=O)c2ccccc2C3=O)c(C)c1,4.9%,?,?,i,9.1%,-1.7%
Cc1ccc(S(=O)(=O)NCCC(=O)Nc2cccc(Cl)c2)cc1,7.9%,16.4µM*,5.6%,i,10.7%,7.5%
O=C1C(Cl)=C(N2CCOCC2)C(=O)N1CCc1ccccc1,0.4%,14.6µM*,-2.4%,i,-20.9%,-0.1%
CCOC(=O)c1[nH]c(C)c(C(=O)N2CCN(c3ccccc3)CC2)c1C,2.7%,16.4µM*,-25.4%,i,-1.0%,-14.9%
CC[n+]1cccc(-c2nc3ccccc3s2)c1,-7.8%,i,-12.6%,?,-14.4%,0.2%
CC(C)CC(NC(=O)c1ccc(Cl)cc1)C(=O)OCC(=O)c1ccc2c(c1)NC(=O)CO2 (configuration not stated),10.3µM*,i,8.2µM*,7.31µM*,3.16µM*,11.2µM*
O=C(Nc1ccc(Cl)cc1)c1ccc(-n2cccn2)c([N+](=O)[O-])c1,?,14.6µM*,-27.8%,?,-26.3%,-3.9%
NC(Cc1ccc(Cl)cc1)c1csc(Nc2ccc(C(=O)c3ccccc3)cc2)n1 (configuration not stated),?,?,?,?,10µM*,11.2µM*
O=C(Nc1ncc(Cc2ccc(Cl)cc2Cl)s1)c1ccc([N+](=O)[O-])cc1,-5.9%,?,-1.2%,5.8µM*,13.9%,13.8%
O=C(OCCN1C(=O)c2cccc3c(N4CCOCC4)ccc(c23)C1=O)c1ccc(Cl)cc1Cl,1.84µM*,?,2.31µM*,?,4.5%,50.3%
CC(C)C(=O)NNS(=O)(=O)c1ccccc1[N+](=O)[O-],15.1%,?,3.6%,i,15.8µM*,-3.2%
CCCCCCCCN1C(=O)[C@H](CC(=O)NCc2cccc(C(F)(F)F)c2)C[C@@]2(C(=O)OCC)CCCC=C12,-27.0%,?,14.6µM*,?,.,.
OC(Cc1cccc(Br)c1)c1ncc(-c2cccc(C(F)(F)F)c2)[nH]1 (configuration not stated),?,?,?,?,-109.2%,?
SMILES,HT1080NT lethal,KB-V1 MDR tox,HT1080 IDH1KD tx,KB-3-1 cytotox,HepG2 tox,TGFb inhibitor
CCOC(=O)c1[nH]c(C)c(C(=O)N2CCOCC2)c1C,9.3%,i,14.0%,i,-15.6%,-11.8%
COc1ccccc1C(=O)Nc1ccc(C(=O)OCc2cc(=O)n3nc(C)sc3n2)cc1,.,.,.,.,22.8%,13.0%
CC(C)CC(N)c1csc(NC(=O)C(c2ccccc2)c2ccccc2)n1 (configuration not stated),7.31µM*,i,2.91µM*,?,12.6µM*,?
O=C(C(Br)=Cc1ccccc1)c1ccccc1,5.8µM*,.,?,.,-96.1%,10µM*
COc1ccc(CCNC(=O)c2ccc([N+](=O)[O-])cc2Cl)cc1OC,-6.9%,i,5.8%,i,-5.5%,8.2%
CCN(CC)CCCNC(=O)c1ccc2c(c1)N(Cc1c(F)cccc1Cl)C(=O)c1ccccc1S2,.,i,.,?,11.2µM*,10µM*
Cc1ccc(S(=O)(=O)c2cn(Cc3ccccc3F)c3cc4c(cc3c2=O)OCO4)cc1,.,i,.,i,5.8%,-2.1%
C=CCN(Cc1nc(-c2ccc(OC)cc2)no1)C(=O)c1ccc2c(c1)OCO2,-6.4%,20.6µM*,-2.9%,i,5.1%,?
COc1ccc(CN2CCN(S(=O)(=O)c3ccc(NC(C)=O)cc3)CC2)cc1OC,2.1%,20.6µM*,-5.3%,i,-33.5%,?
O=C(c1cn(-c2ccccc2)nc1-c1cccs1)N1CCN(c2ccccc2)CC1,?,?,7.08µM*,8.2µM*,5.0%,-0.8%
CSc1nc2ccccc2cc1/C=C(\C#N)c1ccccc1,?,?,18.4µM*,?,-4.1%,-3.1%
COc1cccc(C(=O)N(Cc2nc(-c3ccc(Cl)cc3)no2)C(C)C)c1OC,.,i,.,i,-31.4%,?
COc1ccc2nc(NC(=O)c3nc(S(=O)(=O)Cc4ccccc4F)ncc3Cl)sc2c1,.,.,.,.,-98.6%,?
CSc1ccc(CNC(=O)CN2C(=O)C3CCCCN3c3ccc(C(=O)N4CCCC4)cc32)cc1 (configuration not stated),.,i,.,i,-12.1%,-3.2%
Cc1cccc(/C=C(\C#N)c2nc3ccccc3c(=O)[nH]2)c1,.,i,.,i,-21.4%,3.6%
COc1ccc(Oc2c(Cl)cnn(-c3ccc(Cl)c(Cl)c3)c2=O)cc1,18.4µM*,?,?,?,-31.6%,-3.4%
